Measurements published in PubChem BioAssay (NCATS).
Records with an inconclusive call do not appear. The source made the active and inactive calls. Unless noted, calls follow the shape of the dose curve; as a rule, active = well fitted curve in the direction sought with a large enough effect; inconclusive = small, poorly fitted or top-dose-only effect, or another doubt; inactive = no such curve, though single readings can be large; an effect the other way counts as inactive or inconclusive.

Key:
[1] = target: Cytochrome P450 3A4 (Homo sapiens) (UniProt P08684); assay: qHTS Assay for Inhibitors and Substrates of Cytochrome P450 3A4 (AID 884); conditions: recombinant CYP3A4, Luciferin-PPXE luminescence; series mostly up to 57.1 µM; also: nearly all actives have a fitted effect of over 50% in size; also: potency is read from the fitted curve at half-maximal effect
Procedure, shortened: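 20 nM human CYP3A4 with 25 uM Luciferin-PPXE (at KM) in 200 mM KPO4, preincubated 10 min with compound; NADPH regeneration started a 60 min RT reaction. Luciferin detected by luminescence, normalized to 57 uM ketoconazole as full inhibition.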

[2] = target: Cytochrome P450 3A4 (Homo sapiens) (UniProt P08684); assay: qHTS Assay for Activators of Cytochrome P450 3A4 (AID 885); conditions: recombinant CYP3A4, Luciferin-PPXE luminescence, 60 min; series mostly up to 57.1 µM; also: nearly all actives have a fitted effect of over 65% in size
Procedure, shortened: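 20nM CYP3A4 + 25uM Luciferin-PPXE (=KM), 200mM KPO4; cpd 10 min RT; NADPH regen, 60 min RT; stop w/ detection buffer, 20 min; luminescence. Normalized to 57 uM ketoconazole.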

[3] = Cell Viability - LYMP2-001 (AID 921); conditions: LYMP2-001 lymphoblastoid cell viability; series mostly up to 92.2 µM;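 also: cells exposed to compound for 24 h at 37 °C; nearly all actives have a fitted effect of over 70% in size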; also: potency is read from the fitted curve at half-maximal effect
Procedure, shortened: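 Human lymphoblastoid LYMP2-001 cells, 2500 per well, in complete medium, treated 24 h at 37 C. Viability from cellular ATP by CellTiter-Glo luminescence; AC50 from Hill-equation fits of qHTS concentration-response.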

[4] = MultiTox-Fluor Cytotoxicity Assay - LYMP1-001 - Dead Cells (AID 946); conditions: LYMP1-001 lymphoblastoid cells, dead-cell protease fluorescence; series mostly up to 92.2 µM;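 also: cells exposed to compound for 16 h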; also: potency is read from the fitted curve at half-maximal effect
Procedure, shortened: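 AC50 from Hill fit of concentration-response; data normalized to DMSO (basal) and 15 uM tetraoctylammonium bromide (100%). LYMP1-001 lymphoblastoid cells, 2500/well, 16 hr compound at 37 C; dead-cell protease fluorescence, Ex/Em 485/520.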

[5] = MultiTox-Fluor Cytotoxicity Assay - LYMP1-001 - Live Cells (AID 947); conditions: LYMP1-001 lymphoblastoid cells, live-cell protease fluorescence viability; series mostly up to 92.2 µM;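 also: 0% = DMSO only and full inhibition = tetraoctylammonium bromide control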
[6] = Cell Viability - LYMP1-002 - Assay at 16 hr (AID 948); conditions: LYMP1-002 lymphoblastoid cell viability; series mostly up to 92.2 µM;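 also: 0% = DMSO alone and full effect = 92 µM tetraoctylammonium bromide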
Procedure, shortened: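 LYMP1-002 human lymphoblastoid cells, 2500/well, were treated with compounds for 16 hr at 37 C in complete medium. Viability was read as intracellular ATP by CellTiter-Glo luminescence, and AC50 was derived from a Hill fit to concentration-response data.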

[7] = MultiTox-Fluor Cytotoxicity Assay - LYMP1-002 - Live Cells (AID 955); conditions: LYMP1-002 lymphoblastoid live-cell protease fluorescence viability; series mostly up to 46.1 µM;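 also: cells exposed to compound for 16 hours; % is scaled to controls: 0 for no effect and ±100 for the full control effect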
Procedure, shortened: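 Read-out is live-cell protease activity (cell-permeant GF-AFC substrate, fluorescence Ex/Em=405/510), where a decrease indicates acute toxicity. Human lymphoblastoid cells were treated 16 hours at 37 C in a concentration series, and AC50 values came from standard Hill modelling.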

[8] = MultiTox-Fluor Cytotoxicity Assay - LYMP1-003 - Dead Cells (AID 961); conditions: LYMP1-003 lymphoblastoid cells, dead-cell protease fluorescence; series mostly up to 92.2 µM;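 also: cells exposed to compound for 16 h at 37 °C; nearly all actives have a fitted effect of over 70% in size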; also: potency is read from the fitted curve at half-maximal effect
Procedure, shortened: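 Human lymphoblastoid LYMP1-003 cells (2500/well) were treated with compounds for 16 hr at 37 C in complete medium. Dead-cell protease release was read by bis-AAF-R110 fluorescence (Ex/Em 485/520). AC50 came from Hill fits, normalized to DMSO and 15 uM tetraoctylammonium bromide.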

[9] = target: Cytochrome P450 2C9 (Homo sapiens) (UniProt P11712); assay: qHTS Assay for Inhibitors and Substrates of Cytochrome P450 2C9 (AID 883); conditions: recombinant CYP2C9, luciferin-H luminescence, 60 min; series mostly up to 25.6 µM; also: % is scaled to controls: 0 for no effect and ±100 for the full control effect; nearly all actives have a fitted effect of over 60% in size
Procedure, shortened: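 Human CYP2C9 (10nM) with Luciferin-H at 100uM (its KM) in 25mM KPO4; compound preincubated 10 min at 37C, then NADPH regeneration for 60 min at 37C. Luciferin read by luminescence after detection reagent; normalized to 57uM sulphaphenazole as full inhibition.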

[10] = target: Cytochrome P450 2C19 (Homo sapiens) (UniProt P33261); assay: qHTS Assay for Inhibitors and Substrates of Cytochrome P450 2C19 (AID 899); conditions: recombinant CYP2C19, luciferin-H EGE luminescence; series mostly up to 25.6 µM; also: % is scaled to controls: 0 for no effect and ±100 for the full control effect; nearly all actives have a fitted effect of over 60% in size
Procedure, shortened: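 5 nM human CYP2C19 with 10uM Luciferin-H EGE (at KM) in 50mM KPO4, compound preincubated 10 min at 37C, then NADPH regeneration for 60 min at 37C. Luciferin read by luminescence after detection reagent; normalized to 57uM ketoconazole as full inhibition.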

[11] = Confirmation and Secondary Assay for Modulators of Hemoglobin Beta Chain Splicing at IVS2 654 locus (AID 910); conditions: HeLa EGFP-654 splicing reporter, GFP fluorescence, 48 h; series mostly up to 46.1 µM;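 also: HeLa cells stably carrying EGFP split by mutant beta-globin IVS2-654 intron; % of control where 0% means no effect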
Procedure, shortened: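 HeLa cells stably expressing EGFP interrupted by β-globin IVS2-654 intron, seeded overnight in Opti-MEM/2% FCS, then treated 2 days at 37 °C. Restored splicing read as total peak GFP intensity per well by laser scanning cytometry (488 nm excitation, 500–520 nm emission); 500 nM antisense PNA as control.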

[12] = Confirmation and Secondary Assay for Modulators of Hemoglobin Beta Chain Splicing at IVS2 705 locus (AID 930); conditions: HeLa EGFP-705 splicing reporter, GFP fluorescence, 48 h; series mostly up to 46.1 µM;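 also: HeLa cells stably expressing the EGFP-705 splicing reporter; GFP fluorescence per well restored by corrected splicing of the IVS2-705 intron in EGFP; % of control where 0% means no effect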
Procedure, shortened: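 Read-out: total peak GFP fluorescence per well (488 nm excitation, 500-520 nm emission) by laser-scanning cytometry. Cells: HeLa EGFP-705 splicing reporter, 2 days compound exposure in Optimem/2% FCS.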

[13] = target: Cytochrome P450 2D6 (Homo sapiens) (UniProt P10635); assay: qHTS Assay for Inhibitors and Substrates of Cytochrome P450 2D6 (AID 891); conditions: recombinant CYP2D6, luciferin-ME EGE luminescence; series mostly up to 57.1 µM; also: potency is read from the fitted curve at half-maximal effect; nearly all actives have a fitted effect of over 60% in size
Procedure, shortened: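 Human CYP2D6 (5 nM) with 30 uM Luciferin-ME EGE (at Km) in 100 mM KPO4, compound preincubated 10 min, then NADPH regeneration system for 60 min at room temperature. Luciferin read by luminescence; normalized to 1.43 uM quinidine.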

[14] = qHTS Assay for Identification of Small Molecule Agonists for Hypoxia Response Element Signaling Pathway (AID 914; active = well fitted activation curve with a large enough effect in the signal ratio, with a control signal flat, not every such curve was filed as active; the % refers to the signal ratio; also: % of control where 0% means no effect); conditions: ME-180 (cervical carcinoma) HRE-bla reporter, beta-lactamase ratio, CoCl2, 17 h; hits give high values
Procedure, shortened: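 HRE-bla ME-180 cells, overnight plating in Opti-MEM with 0.5% dialyzed FBS; cpd titration + EC50 CoCl2, 17 h, 37 degrees Celsius; CCF4 2.5 h RT; 460/530 nm ratio; AC50.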

Cytochrome P450 3A4 (Homo sapiens), sequence (P08684 whole entry, looked up): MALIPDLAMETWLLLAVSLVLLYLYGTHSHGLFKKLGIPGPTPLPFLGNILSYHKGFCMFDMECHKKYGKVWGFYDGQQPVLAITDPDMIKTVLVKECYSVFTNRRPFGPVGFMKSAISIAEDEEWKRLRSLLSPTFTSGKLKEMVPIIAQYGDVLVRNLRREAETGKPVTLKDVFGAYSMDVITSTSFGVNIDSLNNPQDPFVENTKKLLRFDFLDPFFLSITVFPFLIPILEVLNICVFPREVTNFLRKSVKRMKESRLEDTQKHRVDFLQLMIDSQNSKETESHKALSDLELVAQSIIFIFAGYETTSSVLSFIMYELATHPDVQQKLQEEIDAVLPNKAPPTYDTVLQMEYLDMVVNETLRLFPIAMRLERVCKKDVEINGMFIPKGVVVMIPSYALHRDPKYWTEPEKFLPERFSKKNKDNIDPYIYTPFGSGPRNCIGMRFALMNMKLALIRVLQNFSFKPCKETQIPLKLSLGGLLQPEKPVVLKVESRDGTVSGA
Cytochrome P450 2D6 (Homo sapiens), sequence (P10635 whole entry, looked up): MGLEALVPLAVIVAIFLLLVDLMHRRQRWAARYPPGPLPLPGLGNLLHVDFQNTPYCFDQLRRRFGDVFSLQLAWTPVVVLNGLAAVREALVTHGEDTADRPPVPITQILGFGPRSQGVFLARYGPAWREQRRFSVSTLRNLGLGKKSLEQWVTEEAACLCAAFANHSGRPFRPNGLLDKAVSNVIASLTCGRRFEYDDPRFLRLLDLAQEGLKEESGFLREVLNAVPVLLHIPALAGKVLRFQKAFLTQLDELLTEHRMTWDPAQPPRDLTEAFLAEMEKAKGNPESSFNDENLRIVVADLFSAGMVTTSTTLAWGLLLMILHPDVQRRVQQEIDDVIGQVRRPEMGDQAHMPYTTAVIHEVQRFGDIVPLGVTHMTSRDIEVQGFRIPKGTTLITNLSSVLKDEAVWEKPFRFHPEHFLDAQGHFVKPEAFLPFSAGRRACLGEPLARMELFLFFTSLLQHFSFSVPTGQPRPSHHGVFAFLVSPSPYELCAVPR
Cytochrome P450 2C19 (Homo sapiens), sequence (P33261 whole entry, looked up): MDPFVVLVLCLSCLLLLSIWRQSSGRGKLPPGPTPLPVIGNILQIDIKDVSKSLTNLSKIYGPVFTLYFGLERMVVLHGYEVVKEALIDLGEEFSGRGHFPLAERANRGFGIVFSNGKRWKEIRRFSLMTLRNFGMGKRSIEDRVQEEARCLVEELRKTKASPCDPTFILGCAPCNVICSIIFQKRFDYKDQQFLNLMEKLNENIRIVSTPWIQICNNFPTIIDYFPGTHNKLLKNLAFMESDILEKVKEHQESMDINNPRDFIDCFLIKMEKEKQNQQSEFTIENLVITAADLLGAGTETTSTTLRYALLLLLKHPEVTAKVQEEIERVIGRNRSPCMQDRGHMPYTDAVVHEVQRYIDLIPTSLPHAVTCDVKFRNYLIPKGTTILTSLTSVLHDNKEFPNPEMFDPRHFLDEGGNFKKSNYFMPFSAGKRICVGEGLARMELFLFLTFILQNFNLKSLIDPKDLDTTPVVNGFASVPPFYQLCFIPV
Cytochrome P450 2C9 (Homo sapiens), sequence (P11712 whole entry, looked up): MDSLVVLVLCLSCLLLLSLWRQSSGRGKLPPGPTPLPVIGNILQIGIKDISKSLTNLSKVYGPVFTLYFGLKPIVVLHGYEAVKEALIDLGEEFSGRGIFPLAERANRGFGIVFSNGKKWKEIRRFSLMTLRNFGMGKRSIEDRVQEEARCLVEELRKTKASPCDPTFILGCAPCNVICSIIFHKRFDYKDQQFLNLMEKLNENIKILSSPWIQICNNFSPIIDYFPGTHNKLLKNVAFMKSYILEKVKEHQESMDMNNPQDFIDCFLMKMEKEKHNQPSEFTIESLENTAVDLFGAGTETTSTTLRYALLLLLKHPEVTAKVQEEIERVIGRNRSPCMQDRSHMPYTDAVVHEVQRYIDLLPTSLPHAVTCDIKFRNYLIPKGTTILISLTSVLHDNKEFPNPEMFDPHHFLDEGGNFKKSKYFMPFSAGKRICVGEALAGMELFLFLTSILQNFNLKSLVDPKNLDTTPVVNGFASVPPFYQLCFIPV

Cc1cn([C@H]2C[C@H](O)[C@@H](CO)O2)c(=O)[nH]c1=O
inactive: Potency [1]

O=c1ccn([C@@H]2O[C@H](CO)[C@@H](O)[C@H]2O)c(=O)[nH]1
inactive: Potency [1]

CC(Cc1ccc(O)c(O)c1)C(C)Cc1ccc(O)c(O)c1 (stereo not drawn)
inactive: outcome [2]
active: Potency [1] 12.6 µM

CC1=C2[C@@H]([C@H](C)CC[C@H]2/C=C(\C)C(=O)O)[C@H](O)C1
inactive: Potency [1] | Potency [3] | Potency [4] | outcome [5] | outcome [6] | outcome [7] | Potency [8]

O=S(=O)(O)O
inactive: Potency [1] | Potency [3] | Potency [4] | outcome [5] | outcome [6] | outcome [7] | Potency [8]

Cc1c(C)c2c(c(C)c1O)CC[C@@](C)(CCC[C@@H](C)CCC[C@@H](C)CCCC(C)C)O2
inactive: outcome [9] | outcome [10]

O=C(O)CN(CCN(CC(=O)O)CC(=O)O)CC(=O)O
inactive: Potency [1] | outcome [11] | outcome [12]

OCc1ccccc1O[C@@H]1O[C@H](CO)[C@@H](O)[C@H](O)[C@H]1O
inactive: Potency [1]

Cc1c(C)c2c(c(C)c1O)CC[C@@](C)(CCC[C@H](C)CCC[C@H](C)CCCC(C)C)O2
inactive: Potency [1]

CC(O)CO (stereo not drawn)
inactive: Potency [1] | Potency [3] | Potency [4] | outcome [5] | outcome [6] | outcome [7] | Potency [8]

CC1=C(/C=C/C(C)=C/C=C/C(C)=C/CO)C(C)(C)CCC1
inactive: outcome [2] | outcome [11] | outcome [12] | outcome [6] | outcome [7]

O=CCCCC=O
active: Potency [3] 15.8 µM | Potency [8] 50.1 µM
inactive: Potency [1] | Potency [4] | outcome [6] | outcome [7]

NC(=O)c1ncn(C2OC(CO)C(O)C2O)n1 (stereo not drawn)
inactive: outcome [11] | outcome [12]

Nc1c(Br)cc(Br)cc1CNC1CCC(O)CC1 (stereo not drawn)
inactive: outcome [11] | outcome [12]

CCC(=O)NCCC1CCc2ccc3c(c21)CCO3 (stereo not drawn)
inactive: outcome [11] | outcome [12]

O=C1CSC2(CCN(CCCN3c4ccccc4Sc4ccc(Cl)cc43)CC2)N1
active: Potency [13] 0.631 µM

CC(C)(C)NC(=O)[C@@H]1C[C@@H]2CCCC[C@@H]2CN1C[C@@H](O)[C@H](Cc1ccccc1)NC(=O)[C@H](CC(N)=O)NC(=O)c1ccc2ccccc2n1
active: Potency [4] 50.1 µM | Potency [8] 50.1 µM

CC(C)N=c1cc2n(-c3ccc(Cl)cc3)c3ccccc3nc-2cc1Nc1ccc(Cl)cc1
active: Potency [13] 2.51 µM

CCCC(=O)Nc1ncnc2c1ncn2C1OC2COP(=O)(O)OC2C1OC(=O)CCC (stereo not drawn)
inactive: outcome [11] | outcome [12]

C=CCSSSCC=C
inactive: outcome [2] | outcome [11] | outcome [12]

CC(C(=O)O)c1ccc(N2Cc3ccccc3C2=O)cc1 (stereo not drawn)
inactive: outcome [2] | outcome [11] | outcome [12]

CCCCC/C=C\C/C=C\CCCCCCCC(=O)O
inactive: outcome [2] | Potency [3] | Potency [4] | outcome [6] | outcome [7] | Potency [8]

CN(C)CCCN1c2ccccc2C(C)(C)c2ccccc21
active: Potency [13] 3.98 µM

Cc1onc(-c2ccccc2)c1C(=O)N[C@@H]1C(=O)N2[C@@H]1SC(C)(C)[C@@H]2C(=O)O
inactive: activation [14] -2.15%

CCOC(C)=O
inactive: Potency [1] | Potency [3] | Potency [4] | outcome [5] | outcome [6] | outcome [7] | Potency [8]

C[C@@H]1CCC2[C@@H](C)[C@@H](O)O[C@@H]3O[C@@]4(C)CC[C@@H]1[C@@]23OO4 (stereo partly drawn)
inactive: outcome [2] | outcome [11] | outcome [12]

CCOc1ccc2c(c1)C(C)=CC(C)(C)N2
inactive: outcome [2] | outcome [11] | Potency [3] | outcome [12] | Potency [4] | outcome [5] | outcome [6] | outcome [7]

CC(C)=O
inactive: Potency [3] | Potency [4] | outcome [5] | outcome [6] | outcome [7] | Potency [8]

CCCCCCCC/C=C\CCCCCCCC(=O)O
inactive: Potency [1] | Potency [3] | Potency [4] | outcome [6] | outcome [7] | Potency [8]

Cc1ccccc1
inactive: Potency [1] | Potency [3] | Potency [4] | outcome [5] | outcome [6] | outcome [7] | Potency [8]

CN1Cc2c(N)cccc2C(c2ccccc2)C1 (stereo not drawn)
inactive: outcome [11] | outcome [12]
